Screens (PubChem BioAssay)
p53ts 39C tox: kills p53ts cells at the nonpermissive temperature; H1299-p53A138V viability at 39C, ATP luminescence, 24 h; Potency, µM (highest dose often 46.1 µM), most hits filed as cytotoxic; AID 902; 130,000 tested, 1.5% active; further: nearly all actives have a fitted effect of over 55% in size
FLuc inh: inhibitors of firefly luciferase; Potency, µM (highest dose often 57.1 µM), actives largely listed as inhibitors; purified firefly luciferase, luminescence, 8 min; 72,000 tested, 2.2% active; further: nearly all actives have a fitted effect of over 40% in size
Target sequence (P08659 whole entry, looked up): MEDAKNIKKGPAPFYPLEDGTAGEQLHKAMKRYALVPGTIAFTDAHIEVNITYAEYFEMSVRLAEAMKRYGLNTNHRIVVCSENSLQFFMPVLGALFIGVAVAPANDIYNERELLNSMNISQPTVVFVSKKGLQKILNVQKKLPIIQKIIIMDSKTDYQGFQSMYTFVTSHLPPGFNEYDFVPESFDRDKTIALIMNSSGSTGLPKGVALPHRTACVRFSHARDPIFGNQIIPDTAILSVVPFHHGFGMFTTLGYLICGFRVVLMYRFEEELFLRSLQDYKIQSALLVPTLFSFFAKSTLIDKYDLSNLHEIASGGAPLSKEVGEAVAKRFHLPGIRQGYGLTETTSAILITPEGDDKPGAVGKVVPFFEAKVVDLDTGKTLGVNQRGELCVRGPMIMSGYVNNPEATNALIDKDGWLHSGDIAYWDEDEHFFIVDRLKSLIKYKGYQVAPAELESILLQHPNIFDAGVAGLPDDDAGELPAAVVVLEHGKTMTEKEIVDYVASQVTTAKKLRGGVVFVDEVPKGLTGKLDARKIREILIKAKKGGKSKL
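Here, luciferase activity is measured as luminescence following an 8 min room-temperature reaction at 10 uM ATP, pH 7.2. Every library sample is titrated.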
p53ts 32C kill: cytotoxicity in p53ts cells at permissive temperature | H1299-p53A138V at 32C, ATP luminescence viability, 24 h | Potency, µM (highest dose often 46.1 µM), actives largely listed as cytotoxic | 130,000 tested, 0.93% active | AID 924; further: nearly all actives have a fitted effect of over 55% in size
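Viability by ATPlite luminescence after 24 h compound treatment (up to 46 uM) at the permissive 32C. Cells are H1299 carrying p53 A138V. Scale runs from DMSO basal to 100 uM tamoxifen as full kill; AC50 from Hill fits.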
Numbers stand for hits; 0 = inactive; ? = inconclusive; - = no result shown; ! = not confirmed by another sample; [ ] = dose if it differs, or a comment. In the library only some 2.5% were active in any assay of this set; here they are far more common. The call rests on the fitted dose curve; in most records, active means well fitted curve in the direction sought with a large enough effect; inconclusive means small, poorly fitted or top-dose-only effect, or another doubt; inactive means no such curve, though single readings can be large; an effect the other way counts as inactive or inconclusive.

SMILES	p53ts 39C tox	FLuc inh	p53ts 32C kill
Cc1ccc(C2=CC(c3ccccc3C)n3c(nc4ccccc43)N2)cc1 (stereo not drawn)	5µM	-	?
CC1=C2[C@H](/C=C(\C)C(=O)O)CC[C@@H](C)[C@H]2CC1	0	-	0[1.84 µM]
CCc1ccc2nc(N3CCC(C(=O)O)CC3)sc2c1	6.3µM	-	6.3µM
Cc1cc(C(=O)Nc2sc3c(c2C#N)CCC(C)C3)no1 (stereo not drawn)	0	0	0
CCN(Cc1ccccc1)S(=O)(=O)c1cc(C(=O)Nc2cc(Cl)cc(Cl)c2)ccc1F	0	-	0
CN1CCN(c2ncc3ncc(=O)n(CCC#N)c3n2)CC1	0	0[11.4 µM]	0
CCCn1c(-c2ccc(F)cc2)nc2c(NCCCN3CCOCC3)nc(C)nc21	0	-	0
Cc1ccc2nc(NC(=O)c3cccs3)sc2c1	7.94µM	2µM	?
O=C(c1[nH]o[n+](=O)c1C(=O)c1csc2ccccc12)c1csc2ccccc12	?	0[11.4 µM]	0[9.22 µM]
CCOC(=O)Cc1csc(NC(=O)CSc2nnc(-c3ccc(F)cc3)o2)n1	?	0	?
Cc1ccc(C2CCN(C(=O)Nc3ccc(Cl)cc3)C2)cc1 (stereo not drawn)	0	-	0
COc1ccc2c(c1)sc(N)[n+]2Cc1cc(C)cc2cccnc12	11µM	-	0
C[C@H](Br)C(=O)Nc1ccc(C(=O)O)c(O)c1	0[9.22 µM]	0[11.4 µM]	0[9.22 µM]
COc1cccc(C(=O)Nc2ccc(NC(=O)C(C)(C)C)cn2)c1	3.16µM	3.98µM	3.98µM
COc1cccc(C2C(C)CCC3C(=O)N(C)C(C(C)C)C(=O)N32)c1 (stereo not drawn)	0[9.22 µM]	-	0[9.22 µM]
Nc1c(-c2ccc(Cl)cc2)nnn1-c1ccccc1	?	10µM	?
CCSc1nc2ccc(OC)cc2cc1C#N	0	-	0
Cc1ccc(S(=O)(=O)O[C@H]2C[C@@H](C(C)(C)C)CC[C@@H]2c2ccccc2)cc1	0[9.22 µM]	0[11.4 µM]	0[9.22 µM]
CCOc1ccccc1NC(=O)CSc1nnc2[nH]c(=O)cc(C)n12	0	-	0
COc1cccc(CNc2cc(C)nc3nc(-c4ccc(C)cc4)nn23)c1	7.94µM	-	?
Cc1ccc(NC(=O)Nc2ccc(F)cc2)nc1	0	0	0
CC1CCCO1 (stereo not drawn)	0	-	0[1.84 µM]
COc1ccccc1CNc1cc(-c2ccccc2C)ncn1	0	0[2.29 µM]	?
Cc1ccnc(NC(=O)Nc2ccc(F)cc2)c1	?	10µM	?
COc1cc(C(=O)OCC(=O)c2cc(C)n(C)c2C)cc(OC)c1OC	0	0	0
SMILES	p53ts 39C tox	FLuc inh	p53ts 32C kill
COc1ccc(Cl)cc1NC(=O)CSc1nnc2[nH]c(=O)cc(-c3ccccc3)n12	3.2µM	-	?
CC(C)c1ccc(NC(=O)c2ccc3c(c2)CCN3S(=O)(=O)c2ccccc2)cc1	0	-	0
Cc1ccc2c(CC(=O)Nc3ccc(N4CCN(C)CC4)cc3C)coc2c1	?	6.3µM	?
CCN(CC)C(=O)c1sc2c(c1C)c(=O)n(CCc1ccccc1)c(=O)n2Cc1ccc(C)cc1	0	-	0
CCN(CC)CCn1c(-c2ccccc2)nc2c(NC3CCCCC3)nc(C)nc21	0	-	0
CCC(=O)Nc1nc2ccc(S(C)(=O)=O)cc2s1	0	-	0
Cc1cccc(C(=O)N2c3ncnn3C3(CCCCC3)[C@@H]3CCCC[C@@H]32)c1	12.6µM	-	0
Oc1cc(O)cc(/C=C\c2ccc(O)c(O)c2)c1	?	12.6µM	12.6µM
ICCc1ccccc1	0	-	0[1.84 µM]
Cc1ccc(=O)n(-c2ccccc2)c1	0	0	0
O=C(CSc1nnc(-c2ccncc2)n1-c1ccccc1)Nc1ccc(Br)cc1	0	-	0
CN(C)c1ccc(-c2cc(NCc3cccnc3)ncn2)cc1	7.9µM	0[2.29 µM]	?
CC(=O)Nc1cccc(NC(=O)c2cc3ccccc3o2)c1	6.31µM	12.6µM	12.6µM
O=C1C[C@@H](O)[C@@H](O)[C@H]2[C@@H]3C(=O)N(Cc4ccccc4)C(=O)[C@@H]3CC[C@H]12	0[9.22 µM]	0[11.4 µM]	0[9.22 µM]
COc1cccc(NC(=O)c2cnc(SCC(=O)N3CCOCC3)n(C)c2=O)c1	13µM	-	0
O=C(Nc1ccc2nc(SCC(=O)N3CCc4ccccc43)sc2c1)c1ccc(F)cc1	13µM	-	0
CCC(C)NC(=O)NC1C(NC(=O)NC(C)CC)N(C)C(=O)N1C (stereo not drawn)	0	-	0
Cc1cc(C(=O)Nc2sc3c(c2C#N)CCCC3)no1	12.6µM	12.6µM	6.31µM
Cc1cccc(N2CCN(c3ncnc4c3cnn4-c3ccc(Cl)cc3)CC2C)c1 (stereo not drawn)	16µM	-	?
Cc1ccccc1N1C(=O)c2ccccc2NC1c1ccncc1 (stereo not drawn)	0	-	0
COC(=O)c1cc2oc3ccccc3c2n1CC(=O)Nc1ccc(Cl)cc1F	10µM	-	0
Cc1cc(N2CCC(C)CC2)nc2ccc(NC(=O)Cc3c(F)cccc3Cl)cc12	0	-	0
O=C(CSc1c[nH]c2ccccc12)N1CCOCC1	0	0	0
CC(CC(=O)O)(CC(=O)O)C(=O)O	0[9.22 µM]	0[11.4 µM]	0[9.22 µM]
CCOC(=O)Cc1csc(NC(=O)CSc2nnc(-c3ccc(C)cc3)o2)n1	7.94µM	0	12.6µM
SMILES	p53ts 39C tox	FLuc inh	p53ts 32C kill
C/C(=N/NS(=O)(=O)c1ccc(C)cc1)P(=O)(O)O	0[9.22 µM]	0[11.4 µM]	0[9.22 µM]
CCc1ccc(NC(=O)CSc2nc(-c3cccc(OC)c3)nc3c2Cc2c(CO)cnc(C)c2O3)cc1	0	-	0
c1ccc(CNc2nc3ccccc3[nH]2)cc1	?	13µM	10µM
O=C(c1ccco1)[C@@H]1[C@@H]2C(=O)N(c3ccc(F)cc3)C(=O)[C@@H]2C2c3ccccc3C=CN21 (stereo partly drawn)	0	0	0
COC1C=CO[C@@]2(C)Oc3c(C)c(O)c4c(O)c(c(C=NN5CCN(C)CC5)c(O)c4c3C2=O)NC(=O)/C(C)=C\C=CC(C)C(O)[C@@H](C)C(O)C(C)[C@H](OC(C)=O)C1C (stereo partly drawn)	0	-	0
O=C1c2ccccc2C(=O)C1c1ccncc1	3.2µM	7.9µM	3.2µM
Cc1sc(NC(=O)c2ccc(Cl)s2)c(C(N)=O)c1C	?	10µM	?
CO[C@H]1COC(=O)C/C=C\[C@H](C)[C@@H](OC)COC(=O)C/C=C\[C@@H]1C	0[9.22 µM]	0[11.4 µM]	0[9.22 µM]
COc1ccc(N2C(=O)CSC2c2ccc3c(c2)OCO3)cc1 (stereo not drawn)	0	0	0
C#CCCCO/N=C1/C[C@@H](O)[C@@H](O)[C@@H]2[C@@H]3C(=O)N(C[C@@H]4CCCO4)C(=O)[C@H]3CC[C@H]12	0[9.22 µM]	0[11.4 µM]	0[9.22 µM]
CSc1ccc2c(c1)C(N1CCN(C)CC1)Cc1ccccc1S2 (stereo not drawn)	?	-	0
COc1cc([C@H](O)C(=O)O)ccc1O	0	0	0
CCOC(=O)CCN1C(=O)[C@H]2[C@H]3[C@H](O)[C@H](O)C/C(=N/NC(=O)OCc4ccccc4)[C@@H]3CC[C@@H]2C1=O	0[9.22 µM]	0[11.4 µM]	0[9.22 µM]
Cc1ccc(S(=O)(=O)NCC(Nc2cccc(Cl)c2)c2ccccc2)cc1 (stereo not drawn)	15.8µM	-	?
COc1ccc(CCN(C)CCc2ccc(OC)c(OC)c2)cc1OC	0	0	0
CCOC(=O)c1sc(NC(=O)CN2CCCC2)c(C(=O)OCC)c1C	0	0	0
Cc1ccccc1CCNC(=O)c1cc2ccccn2n1	10µM	-	?
CCN(CC)c1ccc(NC(=O)c2sc3ccccc3c2Cl)cc1	0	-	0
OCCN1CCN(CCC=C2c3ccccc3Sc3ccc(Cl)cc32)CC1	0	0	0
N#CCCn1c(=O)c(-c2cccc(C#N)c2)nc2cnc(N3CCOCC3)nc21	0	0[11.4 µM]	0
Cc1[nH]c(C)c(CN(C)C)c1CN(C)C	0[9.22 µM]	0[11.4 µM]	0[9.22 µM]
